# For some assays here: Potency and affinity values are given separately.
# Experiments:
# Set-up in all cases: scale not given: direction of the effect not stated beside the values
# [1] = target: Protein translocase subunit SecA (Escherichia coli (strain K12)) (UniProt P10408); assay: Assay to Identify E. coli SecA ATPase Inhibitors; type: functional; details: 30 µM
# [2] = target: T1, Ubiquitin-activating enzyme e1, putative (Leishmania donovani (strain BPK282A1)) (UniProt E9BSI1); assay: Leishmania donovani Ubiquitin Activating Enzyme (LdE1); type: functional; details: 30 µM
# T1 sequence (whole entry): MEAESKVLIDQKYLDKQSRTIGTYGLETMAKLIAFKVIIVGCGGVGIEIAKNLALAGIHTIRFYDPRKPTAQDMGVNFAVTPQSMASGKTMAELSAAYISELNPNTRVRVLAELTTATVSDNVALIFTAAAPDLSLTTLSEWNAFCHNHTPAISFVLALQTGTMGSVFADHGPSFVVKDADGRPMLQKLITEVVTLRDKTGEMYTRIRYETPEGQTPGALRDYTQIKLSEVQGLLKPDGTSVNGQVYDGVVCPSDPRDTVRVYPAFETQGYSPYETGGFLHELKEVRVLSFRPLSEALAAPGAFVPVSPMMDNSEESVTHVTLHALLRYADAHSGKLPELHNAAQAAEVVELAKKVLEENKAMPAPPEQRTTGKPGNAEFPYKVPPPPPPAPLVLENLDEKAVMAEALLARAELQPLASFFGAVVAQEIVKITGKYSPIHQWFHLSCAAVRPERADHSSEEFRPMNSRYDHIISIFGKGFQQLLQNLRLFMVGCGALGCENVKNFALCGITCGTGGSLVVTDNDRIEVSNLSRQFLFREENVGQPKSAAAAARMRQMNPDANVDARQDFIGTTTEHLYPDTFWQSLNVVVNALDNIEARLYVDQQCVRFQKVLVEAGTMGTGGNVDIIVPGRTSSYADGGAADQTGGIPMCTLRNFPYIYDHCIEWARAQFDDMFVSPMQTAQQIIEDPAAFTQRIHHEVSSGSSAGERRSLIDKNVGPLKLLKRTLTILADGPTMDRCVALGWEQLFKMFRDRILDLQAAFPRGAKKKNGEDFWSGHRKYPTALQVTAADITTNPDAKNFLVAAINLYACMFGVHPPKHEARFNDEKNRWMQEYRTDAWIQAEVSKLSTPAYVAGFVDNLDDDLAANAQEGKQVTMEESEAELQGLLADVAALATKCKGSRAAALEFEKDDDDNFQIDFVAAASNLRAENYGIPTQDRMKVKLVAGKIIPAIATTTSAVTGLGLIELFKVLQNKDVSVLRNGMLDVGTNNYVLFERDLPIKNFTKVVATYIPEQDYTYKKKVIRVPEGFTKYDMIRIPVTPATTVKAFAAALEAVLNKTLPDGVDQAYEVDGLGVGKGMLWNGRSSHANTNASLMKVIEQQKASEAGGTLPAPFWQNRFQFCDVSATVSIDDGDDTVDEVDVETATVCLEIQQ
# [3] = target: AMP-activated protein kinase, AMPK (Homo sapiens) (UniProt P54646+O43741+P54619+Q9UGJ0+Q9Y478+Q13131+Q9UGI9); assay: AMP-dependent Kinase enzyme assay. An in vitro enzyme assay that detects ADP turnover that is directly proportional to AMPK activity. This uses naive AMPK that is activated during the assay with MK-8722; type: functional; details: 30 µM
# [4] = target: Sialic acid-binding Ig-like lectin 9 (Homo sapiens) (UniProt Q9Y336); assay: Hs-Siglec9 ALPHAscreen SOP 20170721; details: 10 µM
# Trypanosoma cruzi = assay: Trypanosoma cruzi phosphomannomutase and mannose-1-phosphate guanylyltransferase assay; type: functional; details: 10 µM
# [5] = target: T2, Arginase-2, mitochondrial (Homo sapiens) (UniProt P78540); assay: in vitro enzyme assay to detect the production of urea directly proportional to the activity of Arginase II; type: functional; details: 33.3 µM; also: in the data most compounds retested in dose-response had high values
# T2 sequence (whole entry): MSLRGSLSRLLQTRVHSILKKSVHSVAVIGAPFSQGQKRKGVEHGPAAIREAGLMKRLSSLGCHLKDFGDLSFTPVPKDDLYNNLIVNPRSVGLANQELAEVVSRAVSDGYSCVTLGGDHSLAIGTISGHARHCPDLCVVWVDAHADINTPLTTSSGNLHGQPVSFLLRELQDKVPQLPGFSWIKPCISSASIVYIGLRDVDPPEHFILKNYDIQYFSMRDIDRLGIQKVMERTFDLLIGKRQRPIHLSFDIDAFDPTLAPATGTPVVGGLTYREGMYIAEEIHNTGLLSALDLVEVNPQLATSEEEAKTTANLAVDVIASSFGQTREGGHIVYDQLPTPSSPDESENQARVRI
# [6] = target: T3, Proteasome subunit beta (Trypanosoma cruzi) (UniProt O96673); assay: Trypanosoma cruzi proteasome chymotrypsin-like activity (TcProtChymo) assay.; also: in the data most compounds retested in dose-response had high values; type: functional; details: 9.37 µM
# T3 sequence (whole entry): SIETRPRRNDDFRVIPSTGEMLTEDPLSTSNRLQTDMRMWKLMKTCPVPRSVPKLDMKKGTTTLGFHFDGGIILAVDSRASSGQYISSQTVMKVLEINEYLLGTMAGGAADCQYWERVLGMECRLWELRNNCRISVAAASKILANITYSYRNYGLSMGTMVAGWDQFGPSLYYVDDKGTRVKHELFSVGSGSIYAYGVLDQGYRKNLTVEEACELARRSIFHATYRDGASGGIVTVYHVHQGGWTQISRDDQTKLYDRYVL
# Homo sapiens = species: Homo sapiens; assay: To identify inhibition of the IFN signalling (Jak-Stat) pathway via expression of an eGFP reporter gene under the control of an IFN-stimulated response element (ISRE) containing MxA promoter.; type: functional; details: 30 µM
# [7] = target: T4, Tyrosyl-tRNA synthetase, putative (Trypanosoma cruzi (strain CL Brener)) (UniProt Q4DSP6); assay: Trypanosoma cruzi tyrosyl tRNA synthetase (TcYRS) _High Tyrosine SOP; type: functional; details: 30 µM; also: in the data most compounds retested in dose-response had high values
# T4 sequence (whole entry): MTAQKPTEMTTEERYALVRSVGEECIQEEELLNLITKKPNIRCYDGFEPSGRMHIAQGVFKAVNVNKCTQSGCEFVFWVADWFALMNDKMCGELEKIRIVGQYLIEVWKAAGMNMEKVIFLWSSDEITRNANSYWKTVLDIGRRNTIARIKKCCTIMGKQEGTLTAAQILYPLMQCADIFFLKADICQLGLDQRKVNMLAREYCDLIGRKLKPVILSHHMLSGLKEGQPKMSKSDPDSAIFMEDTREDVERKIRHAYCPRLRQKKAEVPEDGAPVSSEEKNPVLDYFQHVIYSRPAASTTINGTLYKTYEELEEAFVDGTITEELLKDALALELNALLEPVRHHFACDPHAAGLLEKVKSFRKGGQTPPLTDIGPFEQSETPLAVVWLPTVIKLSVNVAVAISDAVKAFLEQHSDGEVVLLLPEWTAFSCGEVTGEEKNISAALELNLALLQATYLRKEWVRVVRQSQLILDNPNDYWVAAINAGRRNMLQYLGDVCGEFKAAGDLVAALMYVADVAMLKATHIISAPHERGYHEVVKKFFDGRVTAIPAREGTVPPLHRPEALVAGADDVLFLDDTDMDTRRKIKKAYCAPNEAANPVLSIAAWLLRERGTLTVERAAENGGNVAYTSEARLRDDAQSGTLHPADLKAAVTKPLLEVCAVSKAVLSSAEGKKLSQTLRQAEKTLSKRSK
# [8] = target: T4, Tyrosyl-tRNA synthetase, putative (Trypanosoma cruzi (strain CL Brener)); assay: Trypanosoma cruzi tyrosyl tRNA synthetase (TcYRS) SOP; type: functional; details: 30 µM
# [9] = target: Chromo domain-containing protein 1 (Saccharomyces cerevisiae (strain ATCC 204508 / S288c) (Baker's yeast)) (UniProt P32657); assay: ScCHD-1 Enzyme Inhibition Assay; type: functional; details: 30 µM; also: in the data most compounds retested in dose-response had high values
# Chain of Chromo domain-containing protein 1 (Saccharomyces cerevisiae (strain ATCC 204508 / S288c) (Baker's yeast)) (P32657 whole entry, the tested form may be a part): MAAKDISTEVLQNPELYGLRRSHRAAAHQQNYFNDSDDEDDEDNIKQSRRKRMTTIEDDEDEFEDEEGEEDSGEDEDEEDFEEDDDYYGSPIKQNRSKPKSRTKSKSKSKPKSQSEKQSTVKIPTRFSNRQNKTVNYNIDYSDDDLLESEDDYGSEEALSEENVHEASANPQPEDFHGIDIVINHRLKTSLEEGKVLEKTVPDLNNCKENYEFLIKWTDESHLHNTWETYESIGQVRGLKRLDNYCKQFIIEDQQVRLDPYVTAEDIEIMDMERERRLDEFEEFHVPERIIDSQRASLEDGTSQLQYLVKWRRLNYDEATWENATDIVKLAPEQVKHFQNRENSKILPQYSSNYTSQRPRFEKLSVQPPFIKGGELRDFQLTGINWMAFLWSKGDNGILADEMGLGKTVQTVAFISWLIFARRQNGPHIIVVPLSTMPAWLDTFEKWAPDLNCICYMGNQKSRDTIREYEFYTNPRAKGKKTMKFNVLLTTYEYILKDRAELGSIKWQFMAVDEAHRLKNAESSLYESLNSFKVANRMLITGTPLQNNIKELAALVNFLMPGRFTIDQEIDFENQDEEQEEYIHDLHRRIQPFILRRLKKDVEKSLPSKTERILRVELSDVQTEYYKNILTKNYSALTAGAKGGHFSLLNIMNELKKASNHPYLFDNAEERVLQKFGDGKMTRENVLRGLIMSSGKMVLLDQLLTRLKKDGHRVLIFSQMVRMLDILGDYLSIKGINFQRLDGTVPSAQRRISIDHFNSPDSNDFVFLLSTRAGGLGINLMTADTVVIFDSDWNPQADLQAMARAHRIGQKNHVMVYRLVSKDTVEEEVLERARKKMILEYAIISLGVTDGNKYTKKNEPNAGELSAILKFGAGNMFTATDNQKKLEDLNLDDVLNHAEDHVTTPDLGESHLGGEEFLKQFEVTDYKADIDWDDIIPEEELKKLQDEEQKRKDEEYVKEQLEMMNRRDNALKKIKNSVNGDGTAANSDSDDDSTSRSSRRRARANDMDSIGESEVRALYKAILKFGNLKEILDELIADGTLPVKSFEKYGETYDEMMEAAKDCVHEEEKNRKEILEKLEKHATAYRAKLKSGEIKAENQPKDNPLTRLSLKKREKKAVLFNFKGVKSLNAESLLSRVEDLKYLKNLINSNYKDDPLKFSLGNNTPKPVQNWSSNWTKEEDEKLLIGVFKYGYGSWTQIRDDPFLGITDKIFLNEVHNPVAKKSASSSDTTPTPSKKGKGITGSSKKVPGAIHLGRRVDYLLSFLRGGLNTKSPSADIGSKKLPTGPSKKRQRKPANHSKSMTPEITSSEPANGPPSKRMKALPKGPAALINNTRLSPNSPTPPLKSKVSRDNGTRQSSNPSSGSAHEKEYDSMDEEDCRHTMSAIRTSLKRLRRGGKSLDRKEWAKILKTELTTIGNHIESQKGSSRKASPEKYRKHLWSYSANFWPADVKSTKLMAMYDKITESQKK
# Chain of Sialic acid-binding Ig-like lectin 9 (Homo sapiens) (Q9Y336 whole entry): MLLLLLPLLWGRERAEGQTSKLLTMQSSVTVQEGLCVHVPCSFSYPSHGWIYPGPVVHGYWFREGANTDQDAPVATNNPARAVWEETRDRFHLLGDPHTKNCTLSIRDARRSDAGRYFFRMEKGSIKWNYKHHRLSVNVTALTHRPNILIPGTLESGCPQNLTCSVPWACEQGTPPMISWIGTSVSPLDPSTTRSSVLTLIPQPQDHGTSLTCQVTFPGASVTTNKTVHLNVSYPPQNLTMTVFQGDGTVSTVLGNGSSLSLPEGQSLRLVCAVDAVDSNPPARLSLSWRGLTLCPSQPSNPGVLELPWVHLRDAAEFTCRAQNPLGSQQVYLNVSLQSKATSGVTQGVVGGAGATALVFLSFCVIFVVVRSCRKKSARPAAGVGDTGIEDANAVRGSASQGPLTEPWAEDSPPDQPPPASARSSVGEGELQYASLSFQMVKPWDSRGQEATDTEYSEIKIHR
# Chain of Protein translocase subunit SecA (Escherichia coli (strain K12)) (P10408 whole entry): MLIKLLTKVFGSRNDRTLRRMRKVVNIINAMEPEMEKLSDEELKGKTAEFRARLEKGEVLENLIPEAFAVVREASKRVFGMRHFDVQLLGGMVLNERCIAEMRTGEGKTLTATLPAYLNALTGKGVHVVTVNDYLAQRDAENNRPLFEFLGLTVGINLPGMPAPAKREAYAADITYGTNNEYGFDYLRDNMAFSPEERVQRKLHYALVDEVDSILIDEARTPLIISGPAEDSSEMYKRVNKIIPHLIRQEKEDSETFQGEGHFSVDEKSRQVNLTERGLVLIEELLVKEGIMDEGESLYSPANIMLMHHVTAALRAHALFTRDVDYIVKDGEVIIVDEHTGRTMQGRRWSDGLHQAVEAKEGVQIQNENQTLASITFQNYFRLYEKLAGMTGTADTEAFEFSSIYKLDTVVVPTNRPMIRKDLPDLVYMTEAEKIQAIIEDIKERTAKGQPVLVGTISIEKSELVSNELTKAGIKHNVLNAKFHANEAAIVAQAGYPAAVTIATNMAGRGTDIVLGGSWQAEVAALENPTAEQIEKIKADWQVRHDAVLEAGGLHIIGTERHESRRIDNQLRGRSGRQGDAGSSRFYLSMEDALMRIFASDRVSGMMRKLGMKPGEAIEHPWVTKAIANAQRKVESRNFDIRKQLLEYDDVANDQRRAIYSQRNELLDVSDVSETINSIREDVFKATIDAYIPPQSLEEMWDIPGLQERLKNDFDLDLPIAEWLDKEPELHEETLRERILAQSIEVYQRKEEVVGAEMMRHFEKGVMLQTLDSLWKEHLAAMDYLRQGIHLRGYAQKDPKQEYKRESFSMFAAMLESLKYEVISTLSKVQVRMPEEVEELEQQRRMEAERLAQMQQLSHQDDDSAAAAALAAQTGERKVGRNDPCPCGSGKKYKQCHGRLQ
SMILES,Percent Effect [1] [%],Percent Effect [2] [%],Percent Effect [3] [%],Percent Effect [4] [%],Percent Effect (Trypanosoma cruzi) [%],Percent Effect [5] [%],Percent Effect [6] [%],Percent Effect (Homo sapiens) [%],Percent Effect [7] [%],Percent Effect [8] [%],Percent Effect [9] [%]
Cc1cccc(-n2cc(C(=O)N3CCCC(n4cccn4)C3)nn2)c1 (configuration not stated),-6.43,23.4,-0.0164,-1.49,5.78,-2.74,27.4,4.51,6.67,25.9,-14.2
CCS(=O)(=O)N1CCC2(CCC2NC(=O)c2ccn(C)c2)CC1 (configuration not stated),-3.75,10.8,1.1,-0.914,3.62,-6.69,18.8,-26,4.32,15.4,-3.62
CCn1nc(C)c2ncnc(NCC(=O)N3CCOCC3)c21,-1.89,9.33,-3.08,10.4,2.55,-8.28,14.4,30.3,-28.6,5.13,-9.1
CC(C)C(=O)NCCNc1nccc(-c2cc(C(=O)O)ccn2)n1,-4.2,19.2,-3.6,15,2.74,6.82,13.1,2.74,9.68,20,-5.35
Cc1nc(NC2CCCC2)cc(C2CCN2C(=O)c2cccnc2)n1 (configuration not stated),-4.83,23,7.33,1.33,4.54,-3.48,10.8,12.2,6.45,14.3,-16
Cn1nccc1C(=O)N1CCOC(Cc2cccc(C(F)(F)F)c2)C1 (configuration not stated),-6,0,0.696,-3.79,-3.99,-0.521,4.18,12.7,3.83,3.7,2.23
CCc1nnc(CN2CCN(C(=O)c3cc4ccccc4[nH]3)CC2)o1,-3,-2.6,2.79,2.32,8.91,-1.47,2.83,-20,1.91,2.35,-14.7
O=C(NCC1CC1)c1nc(COc2ccc3c(c2)OCO3)no1,0.685,4,1.6,-3.59,-7.07,-5.46,15.5,7.56,4.23,2.56,-6.83
COC(=O)c1ccc(C2CC(=O)Oc3cc(C)[nH]c(=O)c32)cc1 (configuration not stated),-1.55,6.67,-1.14,0.386,4.71,-2.99,7.58,-1.51,6.35,5.13,-3.36
CN(CCc1cccs1)C1CCCN(Cc2noc(C3CC3)n2)C1 (configuration not stated),-1.04,4.17,-15.1,-5.62,2.82,10.2,15.6,-4.89,3.16,7.69,-3.54
CCN(CC)C(=O)CN(C)C1CCc2ccccc21 (configuration not stated),-0.321,18.4,-0.859,-2.93,3.57,3.83,18.7,11.3,8.33,21.9,-9.79
COc1ccc(C(O)CNc2c(C#N)c(=O)n(C)c(=O)n2C)cc1 (configuration not stated),0.0916,12.7,4.15,-13.6,-6.33,5.32,2.87,9.61,5.42,11.4,-5.56
CN1CCC(c2cccc(Cc3ccc(F)cc3)n2)CC1,-4.16,-1.35,11.1,-2.02,0.395,-6.26,6.08,2.47,2.15,-1.3,-7.17
Cc1nc(C)n(CC2CCCCN2CC(=O)N(C)Cc2ccco2)n1 (configuration not stated),-1.21,0,13.5,5.38,2.45,0.21,11.9,5.11,0,-2.35,-7.89
COCC1c2c(cnn2CC2CC2)CCN1Cc1cccs1 (configuration not stated),-0.701,-5.33,6.98,7.58,-2.51,-9.5,10.1,-16.5,3.12,-2.5,-3.74
Cn1ccnc1CN1CCN(CC(=O)NCC(F)(F)F)CC1,-2.81,5.41,-5.23,3.2,-0.66,-4.01,0,11.1,0.493,6.17,-3
COC(=O)c1ccc2ccn(CC3CCNC3)c(=O)c2c1 (configuration not stated),-1.56,24.7,-24.1,16.4,4.31,2.27,21.8,6.65,6.45,20,-5.95
CCNc1cc2c(nn1)CCN(C(=O)c1ccnc(N(C)C)c1)C2,-2.5,5.26,-29.5,4.93,9.21,4.98,5.01,-24.9,4.41,4.88,-5.51
CCOC(=O)[C@]12CCCN(Cc3ccco3)C[C@H]1CN(CCN(C)C)C2,-2.71,7.79,3.96,8.64,-0.888,-0.645,14.4,2.34,1.06,8.97,-6.8
COc1ccc(CCC(=O)NC2CCC(O)CC2)cc1OC (configuration not stated),-5.53,13.2,-3.83,13,-0.654,-3.24,2.12,7.63,2.46,6.17,-1.04
COc1ccc(CNC(=O)NCc2c(C)cc(C)[nH]c2=O)cc1,-5.07,13.2,-3.13,12.1,0.84,-5.04,6.18,-18.2,3.45,13.6,3.42
CCOCCCNC(=O)c1cn(CC)nc1C,-3.21,20,-2.97,-1.34,0.982,1.58,15.3,16.9,6.35,17.9,-9.37

# Reference: ChEMBL document CHEMBL3988442, “University of Dundee, Small-Polar-MMV Screening Library” (2021)
